From PubChem BioAssay AID1159580 (chemical genetic matrix, 2015)
Values joined by “and” are separate entries in the source; they are usually repeats but may differ in a detail not shown here. Equal entries are not always repeated. Among all 5,500 compounds or so, about 2,000 (36%) were called active. Roughly 18% stayed inconclusive and do not appear here. Rule as the data show it: active = normalized growth mostly below about 0.91 (no sharp cut-off); inconclusive = no clear call, values can overlap the other calls; inactive = mostly above about 0.92. The list shows a part of the results.

Experiment: chemical genetic growth profiling, strain panel (AID 1159580);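 also: tested at 20 µM; growth read once vehicle control cultures reached saturation at 30 °C; 1 = growth at the plate median or of vehicle wells; lower values mean less growth of the strain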
Details: S. cerevisiae deletion strains, growth OD

Measured: normalized growth

CN[C@@H](C)[C@@H](O)c1ccccc1
inactive: locus YAL021C, strain ccr4, hits give low values 0.987 | locus YAL026C, strain drs2, hits give low values 0.995 | locus YAL030W, strain snc1, hits give low values 0.995 | locus YBL061C, strain skt5, hits give low values 0.992 | locus YBR009C, strain hhf1, hits give low values 1.02 | locus YBR021W, strain FUR4, hits give low values 1.01 | locus YBR023C, strain chs3, hits give low values 0.981 | locus YBR171W, strain sec66, hits give low values 0.993 | locus YBR229C, strain ROT2, hits give low values 0.949 | locus YBR231C, strain swc5, hits give low values 0.996 | locus YBR279W, strain paf1, hits give low values 1 | locus YCL011C, strain gbp2, hits give low values 0.971 | locus YCL016C, strain dcc1, hits give low values 0.987 | locus YCL029C, strain bik1, hits give low values 0.976 | locus YCL069W, strain vba3, hits give low values 0.995 | locus YCR088W, strain abp1, hits give low values 0.995 | locus YDL005C, strain med2, hits give low values 0.994 | locus YDL035C, strain GPR1, hits give low values 0.949 | locus YDL040C, strain nat1, hits give low values 1 | locus YDL074C, strain BRE1, hits give low values 1.01 | locus YDL101C, strain DUN1, hits give low values 1 | locus YDL185W, strain tfp1, hits give low values 0.961 | locus YDL192W, strain arf1, hits give low values 0.989 | locus YDR001C, strain nth1, hits give low values 0.996 | locus YDR069C, strain doa4, hits give low values 0.993 | locus YDR101C, strain arx1, hits give low values 0.998 | locus YDR137W, strain rgp1, hits give low values 0.982 | locus YDR159W, strain sac3, hits give low values 0.943 | locus YDR162C, strain NBP2, hits give low values 0.929 | locus YDR195W, strain ref2 0.977 | locus YDR297W, strain sur2, hits give low values 1 | locus YDR318W, strain mcm21, hits give low values 0.986 | locus YDR334W, strain swr1, hits give low values 1.01 | locus YDR335W, strain msn5, hits give low values 1 | locus YDR388W, hits give low values 0.992 | locus YDR392W, strain spt3, hits give low values 0.911 | locus YDR502C, strain sam2, hits give low values 1.01 | locus YEL003W, strain gim4, hits give low values 0.996 | locus YEL037C, strain rad23, hits give low values 0.985 | locus YEL061C, strain CIN8 (second series), hits give low values 0.989 | locus YEL061C, strain CIN8, hits give low values 0.989 | locus YER015W, strain faa2, hits give low values 1 | locus YER016W, strain bim1, hits give low values 0.984 | locus YER110C, hits give low values 0.987 | locus YER111C, strain swi4, hits give low values 0.996 | locus YER155C, strain BEM2 (second series), hits give low values 0.997 | locus YER155C, strain BEM2, hits give low values 0.999 | locus YER167W, strain BCK2, hits give low values 0.982 | locus YFR010W, strain ubp6, hits give low values 0.992 | locus YGL078C, strain dbp3, hits give low values 0.996 | locus YGL086W, strain mad1, hits give low values 0.996 | locus YGL167C, strain pmr1, hits give low values 1 | locus YGL173C, strain kem1, hits give low values 0.988 | locus YGL227W, strain vid30, hits give low values 0.982 | locus YGL240W, strain doc1, hits give low values 1 | locus YGL248W, strain PDE1, hits give low values 1.01 | locus YGL253W, strain hxk2, hits give low values 0.985 | locus YGR135W, strain pre9, hits give low values 0.989 | locus YGR252W, strain gcn5, hits give low values 1.01 | locus YHR013C, strain ard1, hits give low values 0.961 | locus YHR027C, strain rpn1, hits give low values 1 | locus YHR030C, strain SLT2, hits give low values 0.977 and 1.04 | locus YHR079C, strain IRE1 (second series), hits give low values 0.993 | locus YHR079C, strain IRE1, hits give low values 1.02 | locus YHR094C, strain hxt1, hits give low values 0.985 | locus YHR129C, strain ARP1, hits give low values 0.994 | locus YHR142W, strain chs7, hits give low values 0.976 | locus YHR200W, strain rpn10, hits give low values 0.984 | locus YIL066C, strain RNR3, hits give low values 0.926 | locus YIL073C, strain SPO22, hits give low values 0.973 | locus YIL125W, strain kgd1, hits give low values 0.987 | locus YIR030C, strain dcg1, hits give low values 0.996 | locus YJL092W, strain hpr5, hits give low values 0.999 | locus YJL095W, strain BCK1 (second series), hits give low values 0.994 | locus YJL095W, strain BCK1, hits give low values 1.06 and 1.01 | locus YJL115W, strain asf1, hits give low values 0.999 | locus YJL129C, strain trk1, hits give low values 1.01 | locus YJL134W, strain LCB3, hits give low values 0.98 | locus YJL154C, strain vps35, hits give low values 0.996 | locus YJL164C, strain tpk1, hits give low values 1 | locus YJL166W, strain qcr8, hits give low values 1.01 | locus YJL168C, strain set2, hits give low values 0.995 | locus YJL187C, strain SWE1 (second series), hits give low values 1.03 | locus YJR043C, strain POL32, hits give low values 0.938 | locus YJR066W, strain TOR1, hits give low values 0.982 | locus YKL009W, strain mrt4, hits give low values 0.998
